Experiment [1] can be described thus: qHTS assay to identify small molecule agonists of the estrogen receptor alpha (ER-alpha) signaling pathway in the presence of an antagonist - cell viability counter screen (AID 1259386).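 Further: cells exposed to compounds for 22 h at 37 °C before the viability read; nearly all actives have a fitted effect of over 30% in size.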 Further: potency means the concentration at half of the fitted maximal effect. The gist of the method: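 Cell viability in VM7Luc4E2 cells (endogenous full-length ER-alpha) measured by CellTiter-Fluor fluorescence in the same wells as the luciferase screen. Cells pre-cultured 5 days in charcoal-stripped serum, then treated 22 h with compounds at 15 concentrations plus 10.0nM ICI-182,780.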
For orientation: qHTS replaces the single test concentration by a dilution series.

Experiment [2] deals with Progesterone receptor (Homo sapiens) (UniProt P06401). Briefly: qHTS assay to identify small molecule agonists of the progesterone receptor (PR) signaling pathway (AID 1346784; calls by dose curve; further: nearly all actives have a fitted effect of over 30% in size). The gist of the method: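 Reporter assay, GripTite PR-UAS-bla HEK 293T cells: 16 hr exposure to DMSO-dissolved compounds at 37C, 5% CO2, in steroid-depleted (2% charcoal-stripped FBS) medium; beta-lactamase measured by FRET fluorescence.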
Sequence of Progesterone receptor (Homo sapiens) (P06401 whole entry, looked up): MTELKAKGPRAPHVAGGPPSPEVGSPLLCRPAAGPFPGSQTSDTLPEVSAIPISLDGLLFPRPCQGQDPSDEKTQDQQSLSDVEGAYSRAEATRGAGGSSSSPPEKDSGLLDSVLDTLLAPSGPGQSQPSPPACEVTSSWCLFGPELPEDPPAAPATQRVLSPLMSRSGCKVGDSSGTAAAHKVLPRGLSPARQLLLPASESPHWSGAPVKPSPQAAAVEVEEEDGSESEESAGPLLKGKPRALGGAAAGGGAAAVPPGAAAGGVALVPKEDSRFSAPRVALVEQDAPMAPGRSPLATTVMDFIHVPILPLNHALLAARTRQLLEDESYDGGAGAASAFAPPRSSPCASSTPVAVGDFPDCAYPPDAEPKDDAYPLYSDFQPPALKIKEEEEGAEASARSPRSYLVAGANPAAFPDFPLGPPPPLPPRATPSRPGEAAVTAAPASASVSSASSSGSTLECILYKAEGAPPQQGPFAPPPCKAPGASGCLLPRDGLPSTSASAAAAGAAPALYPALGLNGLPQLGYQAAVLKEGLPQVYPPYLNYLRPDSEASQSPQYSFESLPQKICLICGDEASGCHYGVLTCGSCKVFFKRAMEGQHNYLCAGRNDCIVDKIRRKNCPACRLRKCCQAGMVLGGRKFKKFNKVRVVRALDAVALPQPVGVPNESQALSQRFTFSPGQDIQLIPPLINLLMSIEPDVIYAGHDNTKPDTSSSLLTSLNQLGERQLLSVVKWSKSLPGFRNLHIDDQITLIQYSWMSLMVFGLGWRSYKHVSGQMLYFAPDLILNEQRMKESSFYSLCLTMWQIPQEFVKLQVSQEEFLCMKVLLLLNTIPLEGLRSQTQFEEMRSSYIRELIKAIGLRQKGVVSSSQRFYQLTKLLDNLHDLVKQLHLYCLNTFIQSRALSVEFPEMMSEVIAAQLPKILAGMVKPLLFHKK

Experiment [3] in a line: qHTS assay to identify small molecule antagonists of the TGF-beta/Smad signaling pathway - cell viability counter screen (AID 1346824). Further: nearly all actives have a fitted effect of over 50% in size. The gist of the method:
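SBE-bla HEK 293T cells, incubated overnight, then compound plus 0.25 ng/mL TGF-beta1 (stock added) for 5 hr at 37 C. Viability was read in the same wells by CellTiter-Glo luminescence after 30 min at room temperature.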

Experiment [4] in a line: qHTS assay to identify small molecule agonists of the TGF-beta/Smad signaling pathway - cell viability counter screen (AID 1346829). Further: top concentration of the series differs between compounds; nearly all actives have a fitted effect of over 45% in size. The method in brief:
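HEK 293T SBE-bla line, 5 hr compound exposure at 37 C, multiplexed CellTiter-Glo viability read by luminescence.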

Experiment [5] addresses Thyrotropin-releasing hormone receptor (Homo sapiens) (UniProt P34981). Briefly: qHTS assay to identify small molecule antagonists of the thyrotropin-releasing hormone receptor (TRHR) signaling pathway (AID 1346877; active means well fitted inhibition curve with a large enough effect in the repeat runs, not every such curve was filed as active; further: series mostly up to about 51 µM). The gist of the method: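 TRHR-expressing HEK293 cells loaded with calcium dye for 2 h at 37 C; compounds pre-incubated 5 min at room temperature before TRH challenge at 1 nM final. Intracellular calcium fluorescence read kinetically for 3 min; 15 concentrations in triplicate.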

Experiment [6] in a line: qHTS assay to identify small molecule antagonists of the progesterone receptor (PR) signaling pathway - cell viability counter screen (AID 1346798). Further: series mostly up to about 92 µM; nearly all actives have a fitted effect of over 50% in size. The gist of the method: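 In the same plates used for the beta-lactamase readout, cell viability of compound- and R5020-treated PR-UAS-bla HEK293T cells (16 hr, 37C) was assessed by CellTiter-Glo luminescence.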
A short description of experiment [7]: qHTS assay to identify small molecule agonists of the progesterone receptor (PR) signaling pathway - cell viability counter screen (AID 1346799; calls by dose curve; further: nearly all actives have a fitted effect of over 45% in size). The gist of the method:
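Multiplexed viability read: CellTiter-Glo luminescence, 30 min RT, following LiveBLAzer FRET measurement on PR-UAS-bla HEK293T cells exposed to compounds 16 hr.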

A short description of experiment [8]: qHTS assay to identify small molecule agonists of the TGF-beta/Smad signaling pathway (AID 1346859; active means well fitted activation curve with a large enough effect in the signal ratio in the repeat runs, not every such curve was filed as active; the % refers to the signal ratio; further: series mostly up to about 77 µM). The method in brief:
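Screening used HEK 293T SBE-bla cells at 4,000/well. Test agents: 5 hr, 37 C. Detection: FRET substrate, 2 hr RT, then excitation 405 nm with emissions at 460 and 530 nm.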

Experiment [9] concerns the target Progesterone receptor (Homo sapiens) (UniProt P06401). Nature of the experiment: qHTS assay to identify small molecule antagonists of the progesterone receptor (PR) signaling pathway (AID 1346795; active means well fitted inhibition curve with a large enough effect in the signal ratio in the repeat runs, not every such curve was filed as active; the % refers to the signal ratio; further: potency means the concentration at half of the fitted maximal effect). The method in brief:
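Stimulus R5020 at 1 nM final; cells HEK293T PR-UAS-bla; medium with 2% charcoal-stripped FBS; compound exposure 16 hr at 37C, 5% CO2; detection by FRET beta-lactamase substrate, 2 hr, room temperature.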

Each structure is given as a SMILES string. Unmarked numbers belong to inactive results. Inconclusive results are not listed. Calls of active or inactive are those of the source. Unless noted, the call rests on the fitted dose curve; in most records, active means well fitted curve in the direction sought with a large enough effect in the repeat runs; inconclusive means weak or mixed curves; inactive means no such curve, though single readings can be large; an effect the other way counts as inactive or inconclusive.

Sequence of Thyrotropin-releasing hormone receptor (Homo sapiens) (P34981 whole entry, looked up): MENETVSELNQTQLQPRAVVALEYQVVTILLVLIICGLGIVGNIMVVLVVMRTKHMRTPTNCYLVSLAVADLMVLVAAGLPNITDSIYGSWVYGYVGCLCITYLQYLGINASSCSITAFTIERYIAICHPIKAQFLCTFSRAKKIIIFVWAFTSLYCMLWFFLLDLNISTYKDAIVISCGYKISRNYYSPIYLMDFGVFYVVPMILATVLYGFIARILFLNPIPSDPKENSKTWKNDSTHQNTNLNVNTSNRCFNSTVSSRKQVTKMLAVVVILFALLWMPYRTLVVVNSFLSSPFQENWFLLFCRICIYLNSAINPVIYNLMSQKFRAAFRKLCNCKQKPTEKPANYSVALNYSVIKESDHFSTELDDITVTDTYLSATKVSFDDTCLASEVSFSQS

Take `CCCCOc1cc(C(=O)NCCN(CC)CC)c2ccccc2n1`: the Potency entry in [1] and in experiment [2] was “inactive” throughout. Further, the outcome in experiment [3], in experiment [4] and in experiment [5] was inactive.
Consider `CCCCCCOc1ccc(N)cc1`, for which the Potency result in experiment [1], in [2], in experiment [6] and in experiment [7] was “inactive” in each case. The molecule was called inactive in experiment [3], in experiment [4] and in experiment [8].
Regarding `COc1cc(N)c(Cl)cc1C(=O)NC1CCN(Cc2ccccc2)CC1`, the Potency result in experiment [2], in experiment [9] and in experiment [6] was “inactive” in each case. Moreover, the molecule was called inactive in [3], in [4], in [8] and in experiment [5].
As for `CC1(O)CSC(C)(O)CS1` (stereo unspecified), the Potency result in experiment [1], in experiment [9] and in experiment [6] was “inactive” in each case. Besides, the molecule was called inactive in experiment [3], in experiment [4] and in experiment [5].
`O=CCCc1ccccc1`: the Potency entry in experiment [1], in [9] and in experiment [7] was “inactive” throughout. The call in experiment [3] and in [4] was inactive.
With `Cc1ccccc1C(=O)Nc1ccc(C(=O)N2CCCC(O)c3cc(Cl)ccc32)c(C)c1` (stereo unspecified), the Potency result in experiment [1], in experiment [2] and in [6] was “inactive” each time. Further, the call in experiment [3], in experiment [4] and in experiment [5] was inactive.
In the case of `CCCCc1ccc2nc(NC(=O)OC)[nH]c2c1`, the Potency entry in experiment [1] and in [2] was “inactive” throughout. In experiment [9], the Potency is 4.22 µM (active). Moreover, the call in experiment [3], in experiment [4], in [8] and in [5] was inactive.
In the case of `CCCN(CCC)C(=O)C(CCC(=O)O)NC(=O)c1ccccc1` (stereo unspecified), the Potency result in [1], in experiment [9], in experiment [6] and in experiment [7] was “inactive” each time. Moreover, the molecule was called inactive in experiment [3], in [4] and in [8].
For the molecule `COc1ccc(S(=O)(=O)Nc2nnc(CC(C)C)s2)cc1`, the Potency entry in experiment [1], in experiment [2], in experiment [9] and in [7] was “inactive” in each case. The molecule was called inactive in experiment [3], in experiment [4] and in experiment [5].
Turning to `O=C1N(c2ccccc2)c2ccccc2C1(Cc1ccncc1)Cc1ccncc1`, the Potency entry in experiment [1], in experiment [2], in experiment [6] and in experiment [7] was “inactive” each time. The result in experiment [3], in experiment [4], in experiment [8] and in experiment [5] was inactive.
`Nc1ccc(Oc2ccc(N)c(N)c2)cc1`: in experiment [1], the Potency was 54.5 µM (active). Also, the outcome in [3], in experiment [4] and in experiment [5] was inactive.
As for `CC(C)NC[C@@H](O)COc1cccc2ccccc12`, the Potency entry in experiment [1], in [2] and in experiment [9] was “inactive” in each case. Besides, the outcome in [3], in experiment [4], in [8] and in experiment [5] was inactive.
For the molecule `CC(=O)O[C@H]1CC[C@@]2(C)C(=CC[C@@H]3[C@@H]2CC[C@]2(C)C(C(C)=O)=CC[C@@H]32)C1`, the Potency entry in experiment [1], in experiment [2], in experiment [6] and in experiment [7] was “inactive” each time. Further, the call in [3], in experiment [4] and in [5] was inactive.
Take `CCC(=O)O[C@]1(C(=O)SCF)[C@H](C)C[C@H]2[C@@H]3C[C@H](F)C4=CC(=O)C=C[C@]4(C)[C@@]3(F)[C@@H](O)C[C@@]21C`: the Potency entry in experiment [1], in experiment [9], in experiment [6] and in experiment [7] was “inactive” throughout. The outcome in [3], in experiment [4], in [8] and in experiment [5] was inactive.
As to `CO[C@@]1(NC(=O)CSCC#N)C(=O)N2C(C(=O)O)=C(CSc3nnnn3C)CS[C@@H]21`, the Potency result in [1], in experiment [9], in experiment [6] and in [7] was “inactive” in each case. Moreover, the molecule was called inactive in [3], in [4], in experiment [8] and in experiment [5].
As to `COc1cc2c(cc1N)oc1ccccc12`, the Potency result in [1], in [2] and in experiment [6] was “inactive” in each case. Also, the Potency in experiment [9] was 44.2 µM (active). The molecule was classed as inactive in [3], in experiment [4], in experiment [8] and in experiment [5].
Turning to `CC1(C)O[C@@H]2C[C@H]3[C@@H]4CCC5=CC(=O)CC[C@]5(C)[C@@]4(F)[C@@H](O)C[C@]3(C)[C@]2(C(=O)CCl)O1`, the Potency result in experiment [1], in [9], in [6] and in experiment [7] was “inactive” throughout. In addition, the molecule was called inactive in experiment [3], in experiment [4] and in experiment [8].
In the case of `NC(=O)Cc1cccc(C(=O)c2ccccc2)c1N`, the Potency result in experiment [1], in [2], in experiment [9] and in [6] was “inactive” throughout. The result in [4] and in [8] was inactive.
On to `CC(C)CC(=O)OCc1ccccc1`, for which the Potency result in [2], in experiment [6] and in experiment [7] was “inactive” in each case. The outcome in [4] and in experiment [8] was inactive.
With `CCN(CCCc1ccccc1)CCCc1ccccc1`, the Potency entry in [1], in experiment [2] and in experiment [9] was “inactive” in each case. The result in [3] and in experiment [4] was inactive.
On to `Cc1nc(N)nc(N)c1-c1ccc(Cl)c(Cl)c1`, for which the Potency result in experiment [1], in experiment [2], in experiment [6] and in experiment [7] was “inactive” throughout. For the same molecule, the result in experiment [8] and in [5] was inactive.
Regarding `CC1(C)S[C@@H]2[C@H](NC(=O)C(C(=O)O)c3ccccc3)C(=O)N2[C@H]1C(=O)O` (stereo partly specified), the Potency entry in experiment [1], in experiment [2], in experiment [9], in [6] and in experiment [7] was “inactive” in each case. The outcome in [3], in experiment [4] and in experiment [5] was inactive.
In the case of `Cc1ccc(C=O)s1`, the Potency entry in experiment [1], in experiment [9] and in [6] was “inactive” each time. The molecule was classed as inactive in experiment [3], in experiment [4], in [8] and in [5].
On to `CC1=C(CC(=O)O)c2cc(F)ccc2/C1=C\c1ccc(S(C)(=O)=O)cc1`, for which the Potency entry in experiment [9], in experiment [6] and in experiment [7] was “inactive” throughout. The result in [3] and in experiment [4] was inactive.
As to `CCN(CC)C(=O)N(CC)CC`, the Potency entry in experiment [1], in experiment [2], in [9] and in experiment [7] was “inactive” throughout. The outcome in [3], in [4] and in experiment [8] was inactive.
On to `CCCCCCCCOC(=O)CCCCCCCCC(=O)OCCCCCCCC`, for which the Potency result in experiment [1], in [2], in [9], in experiment [6] and in experiment [7] was “inactive” in each case. For the same molecule, the result in experiment [3], in experiment [4] and in [5] was inactive.
